The list is not random: actives were taken first. Their share in the collection is about 2.4%.
D2 ag-1 – activates the human D2 dopamine receptor; P14416; DiscoveRx PathHunter D2 beta-arrestin, luminescence, 90 min; 100% = 57 uM dopamine signal; activation, % (no concentration beside the values); 0.084% of 360,000 active; AID 624465; in the data active = activation above about 40%; inconclusive = between about 15% and that limit
Target sequence (P14416 whole entry, looked up): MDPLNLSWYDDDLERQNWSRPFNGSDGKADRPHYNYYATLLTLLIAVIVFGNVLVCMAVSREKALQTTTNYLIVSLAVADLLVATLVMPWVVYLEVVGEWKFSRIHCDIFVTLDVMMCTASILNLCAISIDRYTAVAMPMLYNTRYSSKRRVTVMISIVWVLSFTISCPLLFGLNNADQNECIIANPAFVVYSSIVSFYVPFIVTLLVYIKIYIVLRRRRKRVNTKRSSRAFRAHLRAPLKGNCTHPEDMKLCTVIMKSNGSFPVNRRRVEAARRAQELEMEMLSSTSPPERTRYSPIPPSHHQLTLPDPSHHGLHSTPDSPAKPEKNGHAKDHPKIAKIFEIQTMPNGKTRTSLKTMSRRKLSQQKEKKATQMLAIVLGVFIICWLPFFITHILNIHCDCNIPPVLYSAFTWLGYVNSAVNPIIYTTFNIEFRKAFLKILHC
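DiscoveRx PathHunter D2 beta-arrestin cells (2,100/well) attached overnight, then compound-stimulated 90 min at 37 C in HBSS/10 mM HEPES/0.1% Tween-20 buffer; beta-galactosidase complementation read by luminescence after 1 h at ambient temperature. Dopamine 57 uM final (EC100) as control.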
D2 antag – D2 dopamine receptor (human) antagonism; 2% of 340,000 active; P14416; HEK293 TREx D2 cells, calcium flux, dopamine EC80; inhibition, % at 10 µM; in the data active = inhibition above about 30%; inactive = below that, where a call was filed; also: 0% is about no effect
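HEK293 T-REx D2 cells, tet-induced, calcium dye no-wash. Cpd pintool add, 180 s kinetic, then EC80 DA, 180 s kinetic. Ca flux read.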
D2 ag-2 – activates the human D2 dopamine receptor; AID 485358; activation, % at 2 µM; 0.53% of 340,000 active; HEK293 T-REx D2 cells, calcium flux agonist mode; P14416;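 active = activation over 3 SD above normal in the single-dose calcium agonist read, cut at about 30% in these data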; also: 0% is about no effect
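Tetracycline-induced HEK293 T-REx cells with force-coupled D2 receptor, plated overnight at 30 C, loaded with no-wash calcium dye. After a 10 s baseline, compound was pin-added and calcium flux read kinetically for 180 s; calcium rises flagged agonists.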
D2 PAM-1 – D2 dopamine receptor (human) potentiation | 0.34% of 340,000 active | potentiation, % at 10 µM | P14416 | HEK293 T-REx D2, calcium flux, EC20 dopamine potentiation;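 active = potentiation over 3 SD above the plate norm, cut at about 30% in these data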; also: 0% is about no effect
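Primary screen. Calcium kinetics in induced HEK293 T-REx D2 cells: compound pre-addition 180 s, EC20 dopamine, 180 s more.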
D2 PAM-2 – potentiates the human D2 dopamine receptor allosterically; P14416; DiscoveRx D2 beta-arrestin cells, luminescence, 90 min; 100% = 57 uM dopamine signal; potentiation, % (test concentration not listed); 0.23% of 360,000 active; in the data active = potentiation above about 50%; inconclusive = mostly about 30% to 49%
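PathHunter D2 cells, attached overnight at 37 deg C, received compound in DMSO plus dopamine at EC20 (50 nM final) for 90 min at 37 deg C. Beta-arrestin recruitment was read as luminescence after 1 h with detection reagent at ambient temperature.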
An asterisk follows results filed as active; ? = inconclusive; . = no result given.

SMILES	D2 ag-1	D2 antag	D2 ag-2	D2 PAM-1	D2 PAM-2
CCOC(=O)Nc1sc(C(=O)N(CC)CC)c(C)c1C(=O)OCC	-6	-11	1	45*	-11
COCCn1c(SCC(=O)Nc2cc(Cl)ccc2OC)nc2c([nH]c3ccccc32)c1=O	.	.	-1	-4	.
Cc1ccc(C2=CC(=O)CC(C)(C)C2)cc1	-3	-14	-1	10	-12
c1ccc2c(c1)nc(N1CCCCCC1)c1nncn12	-3	.	.	.	-29
COc1ccc(N2Cc3cccc(C(=O)Nc4ccc(C)c(C)c4)c3C2=O)cc1	.	.	0	15	.
CCCCNS(=O)(=O)c1ccc(NC(=O)Cc2ccc(OC)cc2)cc1	2	-4	0	-7	-5
Cc1cc(=O)n2[nH]c(C)c(-c3ccccc3)c2n1	-4	6	3	-16	-36
Cc1ccc(S(=O)(=O)CC(=O)Nc2ncc([N+](=O)[O-])s2)cc1	-6	-15	-3	4	-12
CCOC(=O)c1[nH]ncc1CN1CCCC(C(=O)c2ccc(OC)c(OC)c2)C1 (stereo unspecified)	1	.	.	.	-9
O=C(Cc1ccccc1)N1CCN(c2ccccc2F)CC1	7	-11	9	-5	-2
CCOC(=O)c1ccc(NC(=O)N2CCN(C3CCCCC3)CC2)cc1	-1	34*	-1	-3	-15
COc1ccc(C)cc1NC(=O)CSc1nnc(-c2cc3cccc(OC)c3o2)n1N	-6	35*	1	-1	-25
CCN(CC)S(=O)(=O)c1cc(NC(=O)c2cc([N+](=O)[O-])ccc2N2CCOCC2)ccc1C	-4	37*	0	-4	-36
Cc1csc(-c2cc(C(=O)NCc3ccc(F)cc3)n[nH]2)c1	-3	.	.	.	-21
CCC1CCC(N2CCN(c3ccccc3F)CC2)CC1 (stereo unspecified)	5	37*	18	-24	1
O=C(CC1SC(N2CCOCC2)=NC1=O)Nc1cc([N+](=O)[O-])ccc1Cl (stereo unspecified)	-5	54*	0	-21	-14
O=C(N/N=C/c1cc(Cl)ccc1O)c1ccc(Br)cc1	1	34*	1	-26	-20
Cc1nc(-c2ccc(S(=O)(=O)NCc3ccc(OC(C)C)cc3)cc2)co1	.	.	-2	-1	.
COc1cc2c(cc1OC)-c1cc(Nc3ccc4c(c3)OCCO4)nc(=O)n1CC2	0	-3	-1	57*	2
CC(=O)c1ccc(NC(=O)CSc2nc(C3CCCC3)nc3c2c(=O)n(C)c(=O)n3C)cc1	.	.	0	-1	.
Cc1nc2ccc(S(=O)(=O)NC(C(=O)NCc3ccco3)C(C)C)cc2s1 (stereo unspecified)	-7	31*	1	15	-2
CCc1nn2c(=O)cc(COC(=O)COc3ccc(OC)cc3)nc2s1	.	.	-1	-10	.
Cc1ccc(NC(=O)CS(=O)CC(=O)N(C2CCCC2)C(C)C(=O)NC2CCCCC2)cc1 (stereo unspecified)	-1	2	0	49*	-27
Cn1c(=O)c2[nH]c(-c3ccccc3Cl)c(O)c2n(C)c1=O	4	.	.	.	25
COc1ccccc1N1CCN(C(=O)CSc2nnnn2C2CC2)CC1	-2	2	1	1	-15
SMILES	D2 ag-1	D2 antag	D2 ag-2	D2 PAM-1	D2 PAM-2
COc1ccc(-c2cc3ccccc3n2CC(O)CN2CCCCC2)cc1 (stereo unspecified)	0	43*	1	-22	-24
COc1ccc(CN2CCN(C(=O)c3cccs3)CC2)cc1	9	95*	81*	-23	5
Cc1cccc(Nc2nc(-c3ccccc3)c3cc(C)ccc3n2)c1	.	.	.	-2	.
COc1cccc(NC(=O)CN(C)C(=O)CC(NC(=O)c2ccccc2Cl)c2ccccc2)c1 (stereo unspecified)	-1	32*	0	-22	-5
Cc1cc(S(=O)(=O)n2ccnc2C(C)C)cc([N+](=O)[O-])c1C	.	.	0	-2	.
COCCN1C(=O)/C(=C/c2ccc(N3CCCC3)cc2C)SC1=S	1	-24	37*	3	-8
CON(C)S(=O)(=O)c1cccc(C(=O)Nc2ccc(S(=O)(=O)NC3=NCCCCC3)cc2)c1	0	33*	-1	-4	-18
NNC(=O)CN1C(CN2CCOCC2)=Nc2ccc(Br)cc2C1c1ccccc1 (stereo unspecified)	0	83*	1	-24	-13
CCN(C(=O)Nc1cn(CC(C)C)c(=O)c2ccccc12)c1cc(C)ccc1C	.	.	-1	-1	.
Cc1cc(Cl)ccc1OCC(=O)NNC(=O)CCOc1ccccc1	-1	31*	-1	4	-3
CCOC(=O)N1CCN(C(=O)c2ccc3ccccc3c2)CC1	-4	-1	0	-4	3
COC(=O)c1ccc(Oc2c(F)c(F)nc(N3CCOCC3)c2F)cc1	1	2	0	.	-9
Cc1c(C(=O)NCc2ccccc2CN2CCCC2)oc2ccc(F)cc12	-1	58*	0	-26	-3
COc1ccc(C(CNC(=O)c2cccc(N(C)C)c2)N2CCCC2)cc1 (stereo unspecified)	-3	47*	0	-25	-19
CC(C)(C)c1ccc(C(=O)Nc2c3c(nn2C(C)(C)C)CS(=O)(=O)C3)cc1	-3	-3	1	-9	-4
C[C@@H]1CN([C@@H](C)CO)C(=O)CCCn2cc(nn2)CO[C@H]1CN(C)S(=O)(=O)c1ccccc1C#N	-11	.	.	.	-11
COCCN(C(=O)Cc1coc2cc(C)c(C)cc12)c1c(N)n(Cc2ccccc2)c(=O)[nH]c1=O	0	4	0	1	-6
O=C(Nc1ccc2oc(-c3ccccc3)nc2c1)c1cc(-n2cnnc2)ccc1Cl	4	.	.	.	0
COc1ccccc1NC(=O)Nc1ccc(-n2ccc(C(F)(F)F)n2)cc1	1	71*	1	-14	-14
CCC(=O)N/C(N)=N/c1nc(C)c2cc(OC)ccc2n1	1	.	.	.	-8
CC(OC(=O)Cn1c(C(F)(F)F)nc2ccccc21)C(N)=O (stereo unspecified)	-2	40*	1	-6	-8
COc1cccc(/C=N/NC(=O)CN2CC(c3ccccc3)CC2=O)c1OC (stereo unspecified)	-6	38*	-1	-28	-15
Cc1cc(C)n2nc(C(=O)OCC(=O)Nc3ccc(C)c(F)c3)nc2n1	2	.	.	.	-6
CC1(C)CC(n2c(NCCO)nc3c(c2=O)C2(CCCC2)Cc2ccccc2-3)CCO1 (stereo unspecified)	-1	-13	1	34*	-2
CCN(CC)CCCNC(=S)N1CCN(c2nc3ccccc3n2CC)CC1	6	48*	2	-17	-20
COc1ccc(C2=CC(=O)C[C@H](c3ccc(OC)cc3)C2)cc1	-2	.	.	0	-8
Cn1c(=O)[nH]c(=O)c2c1nc(CN1CCN(c3ccc(F)cc3)CC1)n2CCCc1ccccc1	0	-10	0	-3	-16

Screening data deposited in PubChem BioAssay by National Center for Advancing Translational Sciences (NCATS).
